Holding throughout (assay): DAPPL (digital affinity profiling via proximity ligation, sequencing); 10 mM Tris-HCl pH 7.5, 50 mM NaCl, 1 mM DTT, 4% glycerol, room temperature, 30 min; GST-TFs on glutathione beads, 16-mer random dsDNA library, 0.1% formaldehyde crosslink after washing; high values mean tight binding
What all share (settings): protein: recombinant; tags: N-terminal GST; dsDNA, one strand shown

One experiment addresses T1, ERF (Homo sapiens, UniProt P50548 1-548).
T1 sequence: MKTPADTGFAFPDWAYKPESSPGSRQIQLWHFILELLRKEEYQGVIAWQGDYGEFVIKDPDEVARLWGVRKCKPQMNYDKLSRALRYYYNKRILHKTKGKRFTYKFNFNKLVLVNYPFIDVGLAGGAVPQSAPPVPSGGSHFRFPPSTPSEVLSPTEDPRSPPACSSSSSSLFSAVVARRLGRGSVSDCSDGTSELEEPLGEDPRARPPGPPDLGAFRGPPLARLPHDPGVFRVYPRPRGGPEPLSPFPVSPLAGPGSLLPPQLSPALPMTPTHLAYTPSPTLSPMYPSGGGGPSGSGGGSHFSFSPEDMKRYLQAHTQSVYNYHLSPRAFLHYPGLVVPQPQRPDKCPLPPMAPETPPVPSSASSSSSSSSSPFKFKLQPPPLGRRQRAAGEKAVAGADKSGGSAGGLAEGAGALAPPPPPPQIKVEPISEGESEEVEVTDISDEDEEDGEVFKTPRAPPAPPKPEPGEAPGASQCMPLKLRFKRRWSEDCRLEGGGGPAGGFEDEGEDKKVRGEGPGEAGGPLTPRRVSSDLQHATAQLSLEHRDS
Put shortly:
(§1)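 Binding signal is each hexamer's read frequency for a factor divided by its frequency in the tag-only sample. The factors were GST-fused human transcription factors from yeast, captured on glutathione beads, DNA-barcoded and pooled with that sample. Pools were incubated with 200 nmole of a random double-stranded 16-mer DNA library in Tris/NaCl/DTT/glycerol buffer at room temperature for 30 min, then washed, crosslinked with 0.1% formaldehyde, proximity-ligated with BsaI/T4 ligase (1 h, 37 °C), PCR-amplified and sequenced on an Illumina NextSeq500.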

The next experiment concerns the target T2, ETV3L (Homo sapiens, UniProt Q6ZN32 1-361).
T2 sequence: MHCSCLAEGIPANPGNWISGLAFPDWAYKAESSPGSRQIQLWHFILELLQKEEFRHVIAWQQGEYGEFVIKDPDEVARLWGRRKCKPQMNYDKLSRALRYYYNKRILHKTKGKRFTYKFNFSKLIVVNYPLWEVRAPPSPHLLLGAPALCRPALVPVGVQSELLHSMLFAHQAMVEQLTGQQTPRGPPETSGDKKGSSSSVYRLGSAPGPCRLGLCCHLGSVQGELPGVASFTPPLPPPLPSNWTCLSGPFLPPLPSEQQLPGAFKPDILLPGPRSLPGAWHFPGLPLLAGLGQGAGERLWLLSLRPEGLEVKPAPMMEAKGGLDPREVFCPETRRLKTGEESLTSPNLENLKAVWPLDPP
In a few lines: as §1

Another experiment deals with T3, ETS2 (Homo sapiens, UniProt P15036 1-469).
T3 sequence: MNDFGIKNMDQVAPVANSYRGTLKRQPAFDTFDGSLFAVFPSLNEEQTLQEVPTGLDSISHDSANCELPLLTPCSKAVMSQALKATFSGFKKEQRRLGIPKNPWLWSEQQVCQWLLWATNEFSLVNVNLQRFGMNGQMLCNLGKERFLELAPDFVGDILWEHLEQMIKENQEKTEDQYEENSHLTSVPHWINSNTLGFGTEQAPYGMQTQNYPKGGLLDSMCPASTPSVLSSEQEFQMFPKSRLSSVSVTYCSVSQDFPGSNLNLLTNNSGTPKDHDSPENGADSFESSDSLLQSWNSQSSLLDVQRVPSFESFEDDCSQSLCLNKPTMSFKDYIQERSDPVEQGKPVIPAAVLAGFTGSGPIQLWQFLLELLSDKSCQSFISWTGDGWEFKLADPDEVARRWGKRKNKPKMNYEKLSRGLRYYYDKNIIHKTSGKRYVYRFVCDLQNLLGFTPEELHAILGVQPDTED
In a few lines: as §1

For a further experiment, the target named is T4, SPDEF (Homo sapiens, UniProt O95238 1-335).
T4 sequence: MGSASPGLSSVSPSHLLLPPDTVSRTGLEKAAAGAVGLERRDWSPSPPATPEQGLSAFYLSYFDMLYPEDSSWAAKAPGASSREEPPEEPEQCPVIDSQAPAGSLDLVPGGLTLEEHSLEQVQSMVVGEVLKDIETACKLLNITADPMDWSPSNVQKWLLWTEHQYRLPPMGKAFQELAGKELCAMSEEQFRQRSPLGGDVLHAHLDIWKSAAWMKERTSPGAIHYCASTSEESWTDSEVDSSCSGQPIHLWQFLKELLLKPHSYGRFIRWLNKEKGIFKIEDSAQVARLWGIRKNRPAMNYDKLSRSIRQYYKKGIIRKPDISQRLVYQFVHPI
Put shortly: as §1

A further experiment deals with T5, ETV7 (Homo sapiens, UniProt Q9Y603 1-341).
T5 sequence: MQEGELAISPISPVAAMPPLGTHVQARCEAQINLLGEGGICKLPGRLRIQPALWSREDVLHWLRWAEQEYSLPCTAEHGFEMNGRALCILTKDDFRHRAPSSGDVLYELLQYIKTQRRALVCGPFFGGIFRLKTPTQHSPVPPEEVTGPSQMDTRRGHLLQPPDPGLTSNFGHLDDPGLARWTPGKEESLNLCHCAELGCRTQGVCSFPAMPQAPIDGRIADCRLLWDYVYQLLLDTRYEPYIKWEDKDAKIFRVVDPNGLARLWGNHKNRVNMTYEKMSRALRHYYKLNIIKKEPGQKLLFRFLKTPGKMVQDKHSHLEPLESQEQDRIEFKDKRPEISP
Put shortly: as §1

The next experiment deals with T6, ELF5 (Homo sapiens, UniProt Q9UKW6-2 1-255).
T6 sequence: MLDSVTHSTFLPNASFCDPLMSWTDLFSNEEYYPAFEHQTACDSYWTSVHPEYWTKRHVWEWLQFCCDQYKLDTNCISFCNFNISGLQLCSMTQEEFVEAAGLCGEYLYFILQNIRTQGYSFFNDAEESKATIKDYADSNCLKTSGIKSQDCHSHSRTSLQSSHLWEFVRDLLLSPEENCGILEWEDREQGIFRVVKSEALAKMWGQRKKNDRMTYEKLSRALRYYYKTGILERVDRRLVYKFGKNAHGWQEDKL
Put shortly: as §1

The target of another experiment is T7, ETV3 (Homo sapiens, UniProt P41162-2 1-143).
T7 sequence: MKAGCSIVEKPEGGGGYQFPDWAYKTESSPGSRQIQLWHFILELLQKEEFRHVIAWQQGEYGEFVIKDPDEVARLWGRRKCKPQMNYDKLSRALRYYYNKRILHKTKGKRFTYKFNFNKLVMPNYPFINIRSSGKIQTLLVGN
Put shortly:
as §1

Another experiment has as its target ETV6 (Homo sapiens, UniProt P41212 1-452). In a few lines: as §1

Chain of ETV6 (P41212 whole entry): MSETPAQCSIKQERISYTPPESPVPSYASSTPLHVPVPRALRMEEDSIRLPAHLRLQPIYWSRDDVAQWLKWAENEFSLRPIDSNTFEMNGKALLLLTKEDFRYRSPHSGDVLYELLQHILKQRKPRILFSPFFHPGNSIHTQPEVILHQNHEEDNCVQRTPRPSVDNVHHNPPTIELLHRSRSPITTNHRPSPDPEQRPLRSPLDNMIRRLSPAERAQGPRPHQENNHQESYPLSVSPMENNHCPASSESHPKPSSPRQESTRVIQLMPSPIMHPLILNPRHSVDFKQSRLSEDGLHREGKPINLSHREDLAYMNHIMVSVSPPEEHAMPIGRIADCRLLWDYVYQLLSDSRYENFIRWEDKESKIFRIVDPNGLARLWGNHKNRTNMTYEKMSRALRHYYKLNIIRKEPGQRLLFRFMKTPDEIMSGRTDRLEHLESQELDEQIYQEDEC

As to TGTACC, the binding signal is 1.17 fold enrichment (6-mer frequency, TF over GST control) in the experiment with ERF; 1.34 fold enrichment (6-mer frequency, TF over GST control) in the experiment with ETV3L; 1.38 fold enrichment (6-mer frequency, TF over GST control) in the experiment with ETS2; 1.47 fold enrichment (6-mer frequency, TF over GST control) with SPDEF; 1.26 fold enrichment (6-mer frequency, TF over GST control) with ETV7; 1.27 fold enrichment (6-mer frequency, TF over GST control) in the experiment with ELF5. Besides, the binding signal with ETV3 is 1.35 fold enrichment (6-mer frequency, TF over GST control); with ETV6, 1.28 fold enrichment (6-mer frequency, TF over GST control).
As to TTCGAG, the binding signal is 1.23 fold enrichment (6-mer frequency, TF over GST control) in the experiment with ERF; 1.36 fold enrichment (6-mer frequency, TF over GST control) with ETV3L; 1.26 fold enrichment (6-mer frequency, TF over GST control) with ETS2; 1.19 fold enrichment (6-mer frequency, TF over GST control) with SPDEF; 1.18 fold enrichment (6-mer frequency, TF over GST control) with ETV7; 1.14 fold enrichment (6-mer frequency, TF over GST control) in the experiment with ELF5. In addition, the binding signal in the experiment with ETV3 is 1.09 fold enrichment (6-mer frequency, TF over GST control); with ETV6, 1.28 fold enrichment (6-mer frequency, TF over GST control).
Turning to ATTGCT, the binding signal was 1.15 fold enrichment (6-mer frequency, TF over GST control) with ERF; 1.25 fold enrichment (6-mer frequency, TF over GST control) with ETV3L; 1.23 fold enrichment (6-mer frequency, TF over GST control) in the experiment with ETS2; 1.17 fold enrichment (6-mer frequency, TF over GST control) with SPDEF; 1.43 fold enrichment (6-mer frequency, TF over GST control) in the experiment with ETV7; 1.18 fold enrichment (6-mer frequency, TF over GST control) in the experiment with ELF5. Besides, the binding signal with ETV3 was 1.11 fold enrichment (6-mer frequency, TF over GST control); with ETV6, 1.15 fold enrichment (6-mer frequency, TF over GST control).
Turning to AGCATT, the binding signal was 1.04 fold enrichment (6-mer frequency, TF over GST control) in the experiment with ERF; 1.06 fold enrichment (6-mer frequency, TF over GST control) in the experiment with ETV3L; 1.11 fold enrichment (6-mer frequency, TF over GST control) in the experiment with ETS2; 1.02 fold enrichment (6-mer frequency, TF over GST control) with SPDEF; 1.14 fold enrichment (6-mer frequency, TF over GST control) in the experiment with ETV7; 1.1 fold enrichment (6-mer frequency, TF over GST control) in the experiment with ELF5. Besides, the binding signal with ETV3 is 1.09 fold enrichment (6-mer frequency, TF over GST control); with ETV6, 1.14 fold enrichment (6-mer frequency, TF over GST control).
ATGCAC: the binding signal with ERF is 1.25 fold enrichment (6-mer frequency, TF over GST control); with ETV3L it was 1.28 fold enrichment (6-mer frequency, TF over GST control); in the experiment with ETS2, 1.29 fold enrichment (6-mer frequency, TF over GST control); with SPDEF, 1.5 fold enrichment (6-mer frequency, TF over GST control); with ETV7 it was 1.3 fold enrichment (6-mer frequency, TF over GST control); with ELF5, 1.19 fold enrichment (6-mer frequency, TF over GST control). For the same sequence, the binding signal with ETV3 was 1.31 fold enrichment (6-mer frequency, TF over GST control); in the experiment with ETV6, 1.29 fold enrichment (6-mer frequency, TF over GST control).
Take ACCTTG: the binding signal with ERF was 1.31 fold enrichment (6-mer frequency, TF over GST control); in the experiment with ETV3L it was 1.23 fold enrichment (6-mer frequency, TF over GST control); in the experiment with ETS2, 1.27 fold enrichment (6-mer frequency, TF over GST control); with SPDEF, 1.27 fold enrichment (6-mer frequency, TF over GST control); in the experiment with ETV7, 1.22 fold enrichment (6-mer frequency, TF over GST control); with ELF5, 1.11 fold enrichment (6-mer frequency, TF over GST control). Further, the binding signal in the experiment with ETV3 was 1.25 fold enrichment (6-mer frequency, TF over GST control); with ETV6, 1.17 fold enrichment (6-mer frequency, TF over GST control).
For TGATTC, the binding signal was 1.07 fold enrichment (6-mer frequency, TF over GST control) with ERF; 1.09 fold enrichment (6-mer frequency, TF over GST control) with ETV3L; 1.06 fold enrichment (6-mer frequency, TF over GST control) in the experiment with ETS2; 1.04 fold enrichment (6-mer frequency, TF over GST control) with SPDEF; 1.13 fold enrichment (6-mer frequency, TF over GST control) with ETV7; 1.03 fold enrichment (6-mer frequency, TF over GST control) with ELF5. The binding signal with ETV3 is 1.15 fold enrichment (6-mer frequency, TF over GST control); in the experiment with ETV6 it was 1.06 fold enrichment (6-mer frequency, TF over GST control).

The record behind these values is publication PMC7862700, “An all-to-all approach to the identification of sequence-specific readers for epigenetic DNA modifications on cytosine”.
